Source: PubChem (National Center for Advancing Translational Sciences (NCATS))
In the library only some 19% were active in any assay of this set; here they are far more common.
IL-1B inflam inh = qHTS for Inhibitors of Inflammasome Signaling: IL-1-beta AlphaLISA Primary Screen; AID 743279, 2014; 4.7% of 360,000 active; THP-1 LPS/ATP IL-1B secretion, AlphaLISA, 16 h; stronger effect = lower value; activity change, % at 57.5 µM; in the data active = activity change below about -50%; inconclusive = mostly about -30% to -49%; also: % is scaled to controls: 0 for no effect and ±100 for the full control effect
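Secreted IL-1B measured by AlphaLISA bead assay after 16 h compound exposure of THP-1 cells; compounds (final up to 57.5 uM) added 1 h before LPS (250 ng/mL) and ATP (1.25 mM) stimulation; lower signal means less secretion.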
Chronic BCR inh = qHTS Assay to Find Inhibitors of Chronic Active B-Cell Receptor Signaling; 0.05% of 340,000 active; ABC-DLBCL IkBa-CBG/CBR reporter, luminescence ratio, 4 h; Potency, µM (doses to about 46.1 µM), for the others: at the top dose activity change, negative = inhibition, usual class: inhibitors; active = well fitted inhibition curve with a large enough effect in the signal ratio, with a control signal flat, not every such curve was filed as active; inconclusive = small, poorly fitted or top-dose-only effect, or effect the other way, or a change in a side signal; the % refers to the signal ratio;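 also: potency is read from the fitted curve at half-maximal effect; plate controls were basal doxycycline-induced cells for no effect and cells given 10 µM MG132 for full effect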
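Doxycycline induced both beetle luciferases in TMD8 lymphoma cells; IKK-driven degradation limits the IkappaBalpha-fused green signal, while red luminescence normalises for cell number and nonspecific effects. Compounds tested up to 46 uM, 4 hrs.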
SW480 rereplic = A quantitative high throughput screen for small molecules that induce DNA re-replication in SW480 colon adenocarcinoma cells; SW480 DNA re-replication, Hoechst DNA content imaging, 48 h; Potency, µM (highest dose often 46.1 µM), inactives show top-dose re-replication activation, most hits filed as activators; 1.8% of 340,000 active; also: potency is read from the fitted curve at half-maximal effect; % of control where 0% means no effect; nearly all actives have a fitted effect of over 55% in size
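First, 250 cells per well were seeded. Next, compound or vehicle (23 nL) was pinned in, plates sat 48 hr at 37 C. Finally Hoechst was added for 40 min before fluorescence scanning.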
DT40 TDP1 no CPT = qHTS for Inhibitors of human tyrosyl-DNA phosphodiesterase 1 (TDP1): qHTS in cells in absence of CPT; DT40 Tdp1-/- hTDP1 cells, no CPT, ATP luminescence, 48 h; Potency, µM (series often up to 46.2 µM), without a hit: at the top dose activity change, negative = growth inhibition, hits mostly inhibitors; 15% of 420,000 active; also: potency is read from the fitted curve at half-maximal effect; % is scaled to controls: 0 for no effect and ±100 for the full control effect; nearly all actives have a fitted effect of over 55% in size
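Seeded 400 DT40-hTDP1 cells/well (vehicle DMSO, no 20 nM CPT); pinned compounds; ≥48 hr at 37 °C; CellTiter-Glo luminescence as viability measure.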
DT40 TDP1 CPT = qHTS for Inhibitors of human tyrosyl-DNA phosphodiesterase 1 (TDP1): qHTS in cells in presence of CPT; AID 686979, 2013; Potency, µM (highest dose often 46.2 µM), inactives show at the highest dose activity change, negative = growth inhibition, usual class: inhibitors; chicken DT40 Tdp1-/-;hTDP1 cells + 20 nM CPT, ATP luminescence, 48 h; 12% of 420,000 active; also: potency is read from the fitted curve at half-maximal effect; % is scaled to controls: 0 for no effect and ±100 for the full control effect; nearly all actives have a fitted effect of over 55% in size
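Chicken DT40 Tdp1-/- cells complemented with human TDP1, 400 cells/well, exposed to compounds plus 20 nM camptothecin for at least 48 h at 37 C; viability read as ATP content by CellTiter-Glo luminescence.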
MCF10A rerep = A quantitative high throughput screen for small molecules that induce DNA re-replication in MCF 10a normal breast cells | AID 624296, 2012 | MCF 10A DNA re-replication, Hoechst nuclear intensity, 48 h | 2.9% of 350,000 active | Potency, µM (titrated, usually from 46.1 µM), for inactives: top-dose activity, positive = re-replication, actives largely listed as activators; also: potency is read from the fitted curve at half-maximal effect; % of control where 0% means no effect; nearly all actives have a fitted effect of over 50% in size
Active calls of the source: *; ? = inconclusive; · = no result shown; [ ] = another dose, or the depositor's remark. Unless noted, calls follow the shape of the dose curve; as a rule, active = well fitted curve in the direction sought with a large enough effect; inconclusive = small, poorly fitted or top-dose-only effect, or another doubt; inactive = no such curve, though single readings can be large; an effect the other way counts as inactive or inconclusive.

SMILES	IL-1B inflam inh	Chronic BCR inh	SW480 rereplic	DT40 TDP1 no CPT	DT40 TDP1 CPT	MCF10A rerep
FC(F)(F)c1cnc(-c2cc3c(c(OCC4CCCO4)c2)OCCN(Cc2cccn2-c2nccs2)C3)c(Cl)c1 (centres undefined)	·	·	·	-7%	15%[9.04 µM]	·
O=C(Oc1c(CN2CCOCC2)cc(Cl)c2cccnc12)c1cccs1	-58*	?	8.2µM*	4.6µM*	4.1µM*	?
C=C1[C@@H](OC(C)=O)CC[C@]2(C)[C@@H]1C[C@@H]1C[C@H](OC(C)=O)C(C)=C([C@@H](OC(C)=O)[C@@H]2OC(C)=O)C1(C)C	19	3%	2%	?	?	1%
CCN(CC)CCOC(=O)c1c(C)oc2ccc(OC)cc12	-86*	-3%	-2%	-2%	-4%	10%
Cc1ccc(C(=O)OCC(=O)Nc2sccc2C(N)=O)cc1NC(=O)c1ccco1	-5	-17%	-2%	6.5µM*	?	6%
COc1ccc(OC)c2c1cc(C(=O)N[C@@H](C)C(=O)N[C@@H](C(=O)O)c1ccccc1)n2C	6	5%	-13%	28%	2%	2%
Cc1ccc(-c2nnc(SCC(=O)N/N=C/c3ccc(C)s3)n2-c2ccc(C)cc2)cc1	-25	?	·	29µM*	?	?
COC(=O)C1CCN(C(=O)CSc2nc3ccc(OC)cc3[nH]2)CC1	-64*	?	-5%	-18%	-1%	-10%
Cc1cccc(C(c2sc3nc(-c4ccco4)nn3c2O)N2CCN(c3ccccc3)CC2)c1 (centres undefined)	·	-1%	·	-22%	?	·
CC(C)(O)C#Cc1ccc(CN2CCCC(CO)(Cc3cccc(Cl)c3)C2)cc1 (centres undefined)	-3	?	1%	15µM*	15µM*	25%
Fc1ccc(Nc2nc(SCc3cccc(F)c3)nc3ccccc23)cc1	·	?	·	16µM*	15µM*	·
O=C(Cc1cccc2ccccc12)NN1C(=O)/C(=C\c2cccnc2)SC1=S	-2	-10%	3%	?	-10%	-18%
Cc1c(Br)ccc(NC(=O)Cn2nc(-c3cccs3)ccc2=O)c1C	14	-11%	-38%	-19%	-9%	?
CC(=O)Nc1ccccc1OCc1cc(=O)n2c(C)csc2n1	·	·	·	?	-17%	·
C=CCN(c1ccccc1OC)S(=O)(=O)c1cccc(C(=O)NCC(c2ccc(OC)cc2)N2CCCC2)c1 (centres undefined)	?	·	?	7.3µM*	3.7µM*	15%
C=CCn1c(SCC(=O)N(CC)c2c(N)n(Cc3ccccc3)c(=O)[nH]c2=O)nnc1-c1ccccc1OC	0	·	-5%	22%	-11%	7%
Cc1cc(SCn2nnc3ccccc3c2=O)nc2ccccc12	44	0%	0%	-27%	-12%	25%
Oc1nc(Nc2ccccc2)sc1/C=C1\C=Nc2ccccc21	32	?	16%	-30%	-26%	21µM*
Cc1ccc(NS(=O)(=O)c2ccc(NC(=O)c3ccc(-c4ccccc4)cc3)cc2)c(C)c1	20	·	2%	23µM*	23µM*	-4%
COc1ccc(-c2noc(CSc3nnc(Cc4ccccc4)n3-c3ccc(F)cc3)n2)cc1	·	·	·	16µM*	?	·
COC(=O)c1ccc(-c2ccc([C@H]3[C@H]4C=CC[C@@H](C)[C@@H]4C(=O)N3Cc3ccccc3)c(F)c2)cc1	38	-10%	?	3.3µM*	6.5µM*	?
CCc1nc(N)nc(N)c1-c1ccc(NCCN)c([N+](=O)[O-])c1	5	·	3%	2.6µM*	8.2µM*	11%
Cc1ccccc1CN1CCN(C(C)C(=O)NNC(=O)c2ccc(F)cc2)CC1 (centres undefined)	0	0%	-19%	-19%	-15%	1%
Cc1ccc(C)c(CSC2=NCCN2S(=O)(=O)c2ccccc2)c1	-16	-3%	15%	16µM*	18µM*	?
O=c1c2ccccc2nnn1-c1ccccc1[N+](=O)[O-]	-16	·	·	-29%	-8%	·
SMILES	IL-1B inflam inh	Chronic BCR inh	SW480 rereplic	DT40 TDP1 no CPT	DT40 TDP1 CPT	MCF10A rerep
COc1ccc(CCNc2c3ccccc3nc3ccccc23)cc1OC	-94*	16%	0.92µM*	21µM*	?	6.5µM*
CC(C)c1ccc(NC(=O)Nc2nc(C(N)c3ccccc3Cl)cs2)cc1 (centres undefined)	-77*	·	·	10µM*	13µM*	·
CCOC(=O)C(=Cc1ccc(-n2cncn2)cc1)C(=O)OCC	-99*	?	16µM*	13µM*	12µM*	4.6µM*
c1ccc(CNc2ncnc3sccc23)cc1	13	-6%	-16%	7.3µM*	8.2µM*	-4%
Cn1c(=S)ccc2ccccc21	18	0%	2%	-27%	-19%	9%
COC(=O)C1=C(C)N(Cc2ccccc2)C(=NCCCCO)N[C@H]1CCc1ccccc1	?	?	1%	16µM*	?	5%
CCN(c1ccccc1)S(=O)(=O)c1ccc(Cl)c(C(=O)NC2CCN(Cc3ccccc3)CC2)c1	-21	·	5%	6.5µM*	9.2µM*	?
Nc1nc(-c2nc3ccccc3[nH]2)cs1	2	?	-9%	?	23µM*	-3%
Cc1c(C(=O)N/N=C/c2ccccc2)[nH]c2ccc(Cl)cc12	29	-25%	21µM*	6.5µM*	9.2µM*	15µM*
CCc1nc2c(OCc3ccccc3)cccn2c1N(C)C(=O)c1ccc2c(c1)OCO2	-2	·	·	?	?	·
Cc1cccc(OC(=O)CSc2nnc(-c3cccs3)o2)c1C	·	·	·	-17%	7%	·
Cc1cc(C)cc(NC(=O)Nc2ccccc2N2CCCCC2)c1	-74*	0%	-14%	16µM*	?	5%
CC(=O)c1cccc(-c2ccnc3c2CC(C(=O)Nc2ccc(C(C)C)cc2)O3)c1 (centres undefined)	26	·	·	10µM*	23µM*	·
O[C@@H](c1ccccc1)C1CCN(CCc2ccccc2)CC1	·	·	·	-23%	-9%	·
O=C(c1ccco1)N1CCN(C(=O)c2ccc(CS(=O)c3cccc(Cl)c3)o2)CC1 (centres undefined)	24	8%	2%	-17%	-16%	-1%
Cc1cccc(NC(=O)c2ccc(CN3CCc4ccccc4C3)cc2)c1C	7	-1%	13%	?	?	23µM*
O=C(CSc1nnc(-c2ccc(F)cc2)c2ccccc12)Nc1cccc(Cl)c1	-95*	?	4%	?	?	?
CCOC(=O)c1c(NC(=S)Nc2ccccc2)sc2c1CCN(CC)C2	-14	0%	0%	-26%	-9%	-1%
